# Legend:
# Experiment in all cases: DAPPL (digital affinity profiling via proximity ligation, sequencing); 10 mM Tris-HCl pH 7.5, 50 mM NaCl, 1 mM DTT, 4% glycerol, room temperature, 30 min; GST-TFs on glutathione beads, 16-mer random dsDNA library, 0.1% formaldehyde crosslink after washing; high values mean tight binding
# FEV = target: T1, FEV (Homo sapiens, UniProt Q99581 1-238); settings: protein: recombinant; tags: N-terminal GST; dsDNA, one strand shown
# T1 sequence: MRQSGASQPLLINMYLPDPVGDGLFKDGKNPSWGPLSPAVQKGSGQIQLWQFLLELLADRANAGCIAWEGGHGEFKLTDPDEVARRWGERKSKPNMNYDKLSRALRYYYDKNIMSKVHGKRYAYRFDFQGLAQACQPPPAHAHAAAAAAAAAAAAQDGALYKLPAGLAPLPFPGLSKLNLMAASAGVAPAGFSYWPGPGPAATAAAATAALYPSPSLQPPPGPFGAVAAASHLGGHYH
# Method in brief: (§1)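 The binding signal reported is, for every hexamer, its read frequency for a factor over its read frequency for the tag-only sample. Reads came from pools of yeast-expressed, GST-fused human transcription factors on glutathione beads, barcoded with DNA and mixed with that sample, which were incubated with 200 nmole of a random double-stranded 16-mer DNA library in Tris/NaCl/DTT/glycerol buffer at room temperature for 30 min. After washing, the pools were crosslinked with 0.1% formaldehyde, proximity-ligated with BsaI/T4 ligase for 1 h at 37 °C, PCR-amplified and sequenced on an Illumina NextSeq500.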
# ETV5 = ETV5 (Homo sapiens, UniProt P41161 1-510); settings: protein: recombinant; tags: N-terminal GST; dsDNA, one strand shown
# Chain of ETV5 (P41161 whole entry): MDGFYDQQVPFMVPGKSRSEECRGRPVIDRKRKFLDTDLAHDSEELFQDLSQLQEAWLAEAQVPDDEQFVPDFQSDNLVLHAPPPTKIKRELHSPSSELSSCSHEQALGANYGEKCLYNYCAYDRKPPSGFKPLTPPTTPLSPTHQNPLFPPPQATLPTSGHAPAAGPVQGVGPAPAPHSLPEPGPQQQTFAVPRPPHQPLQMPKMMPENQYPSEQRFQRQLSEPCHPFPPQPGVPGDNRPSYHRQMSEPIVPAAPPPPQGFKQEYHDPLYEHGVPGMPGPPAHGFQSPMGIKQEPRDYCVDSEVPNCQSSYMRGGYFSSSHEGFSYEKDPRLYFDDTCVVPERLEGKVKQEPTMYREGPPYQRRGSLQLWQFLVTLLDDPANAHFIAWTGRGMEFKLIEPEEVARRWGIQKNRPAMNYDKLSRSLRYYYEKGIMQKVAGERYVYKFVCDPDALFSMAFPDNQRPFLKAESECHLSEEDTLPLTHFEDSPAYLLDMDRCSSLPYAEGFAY
# Method in brief: as §1
# HSF1 = HSF1 (Homo sapiens, UniProt Q00613 1-529); settings: protein: recombinant; tags: N-terminal GST; chain copies: 3; dsDNA, one strand shown
# Chain of HSF1 (Q00613 whole entry): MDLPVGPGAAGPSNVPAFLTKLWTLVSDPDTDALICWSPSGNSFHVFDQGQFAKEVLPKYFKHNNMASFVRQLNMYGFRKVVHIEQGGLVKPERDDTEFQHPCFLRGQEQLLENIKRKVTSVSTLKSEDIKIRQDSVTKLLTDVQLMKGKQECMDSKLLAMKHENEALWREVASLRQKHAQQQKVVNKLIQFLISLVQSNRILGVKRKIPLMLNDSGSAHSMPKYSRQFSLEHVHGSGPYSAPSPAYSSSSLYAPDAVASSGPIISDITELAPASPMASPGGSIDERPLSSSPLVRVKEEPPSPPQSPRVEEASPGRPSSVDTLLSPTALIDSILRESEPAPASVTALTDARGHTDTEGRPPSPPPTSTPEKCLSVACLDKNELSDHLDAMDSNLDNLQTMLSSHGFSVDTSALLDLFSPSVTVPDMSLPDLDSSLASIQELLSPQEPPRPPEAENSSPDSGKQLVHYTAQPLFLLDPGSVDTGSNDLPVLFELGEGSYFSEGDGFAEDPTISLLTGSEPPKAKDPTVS
# Method in brief: as §1
# SPIC = target: T2, SPIC (Homo sapiens, UniProt Q8N5J4 1-248); settings: protein: recombinant; tags: N-terminal GST; dsDNA, one strand shown
# T2 sequence: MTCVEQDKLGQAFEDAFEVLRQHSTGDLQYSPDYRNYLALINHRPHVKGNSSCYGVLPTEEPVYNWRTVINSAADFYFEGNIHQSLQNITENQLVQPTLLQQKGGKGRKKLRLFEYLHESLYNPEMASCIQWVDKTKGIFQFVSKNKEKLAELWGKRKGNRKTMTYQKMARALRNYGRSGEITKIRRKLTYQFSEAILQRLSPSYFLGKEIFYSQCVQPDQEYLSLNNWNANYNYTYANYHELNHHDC
# Method in brief: as §1
# ELF4 = ELF4 (Homo sapiens, UniProt Q99607 1-663); settings: protein: recombinant; tags: N-terminal GST; dsDNA, one strand shown
# Chain of ELF4 (Q99607 whole entry): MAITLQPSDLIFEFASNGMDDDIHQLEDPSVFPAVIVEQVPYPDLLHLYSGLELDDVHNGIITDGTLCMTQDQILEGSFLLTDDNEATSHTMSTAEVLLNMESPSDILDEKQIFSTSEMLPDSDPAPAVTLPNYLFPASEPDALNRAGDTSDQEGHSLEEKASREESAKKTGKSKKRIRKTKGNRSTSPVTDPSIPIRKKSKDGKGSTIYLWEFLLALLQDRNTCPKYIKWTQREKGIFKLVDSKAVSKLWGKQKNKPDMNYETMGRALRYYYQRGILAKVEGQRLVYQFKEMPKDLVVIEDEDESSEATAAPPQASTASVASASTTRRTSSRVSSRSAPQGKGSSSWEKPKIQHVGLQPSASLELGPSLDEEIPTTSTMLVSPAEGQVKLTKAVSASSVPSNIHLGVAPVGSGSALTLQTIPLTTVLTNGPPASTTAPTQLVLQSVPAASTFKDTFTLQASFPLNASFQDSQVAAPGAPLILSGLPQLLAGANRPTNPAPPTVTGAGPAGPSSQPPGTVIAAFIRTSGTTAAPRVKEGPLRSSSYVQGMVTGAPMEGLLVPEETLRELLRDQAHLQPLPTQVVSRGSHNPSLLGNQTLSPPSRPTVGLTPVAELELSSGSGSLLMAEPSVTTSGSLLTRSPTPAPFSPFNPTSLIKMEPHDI
# Method in brief: as §1
# ELK4 = target: T3, ELK4 (Homo sapiens, UniProt P28324-2 1-405); settings: protein: recombinant; tags: N-terminal GST; dsDNA, one strand shown
# T3 sequence: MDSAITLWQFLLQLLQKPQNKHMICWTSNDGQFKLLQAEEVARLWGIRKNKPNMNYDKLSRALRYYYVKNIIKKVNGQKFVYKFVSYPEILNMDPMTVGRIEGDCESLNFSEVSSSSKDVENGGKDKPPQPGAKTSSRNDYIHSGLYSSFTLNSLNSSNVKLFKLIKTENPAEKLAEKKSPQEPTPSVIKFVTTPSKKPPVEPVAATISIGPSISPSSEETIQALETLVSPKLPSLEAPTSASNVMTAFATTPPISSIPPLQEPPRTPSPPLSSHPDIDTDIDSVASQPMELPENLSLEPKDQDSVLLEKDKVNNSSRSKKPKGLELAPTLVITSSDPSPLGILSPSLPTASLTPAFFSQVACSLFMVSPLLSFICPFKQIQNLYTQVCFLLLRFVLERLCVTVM
# Method in brief: as §1
# ETV2 = target: T4, ETV2 (Homo sapiens, UniProt O00321 1-342); settings: protein: recombinant; tags: N-terminal GST; dsDNA, one strand shown
# T4 sequence: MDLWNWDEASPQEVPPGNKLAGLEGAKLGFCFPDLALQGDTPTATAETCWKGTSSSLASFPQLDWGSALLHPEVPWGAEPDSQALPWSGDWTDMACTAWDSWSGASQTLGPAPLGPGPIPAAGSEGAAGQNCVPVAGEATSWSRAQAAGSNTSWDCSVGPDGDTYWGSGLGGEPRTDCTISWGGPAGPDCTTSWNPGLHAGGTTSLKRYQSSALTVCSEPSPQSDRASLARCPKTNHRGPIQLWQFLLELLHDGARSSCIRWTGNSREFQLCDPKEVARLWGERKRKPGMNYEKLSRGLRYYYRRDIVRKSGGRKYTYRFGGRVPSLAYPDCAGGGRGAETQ
# Method in brief: as §1
# ELF3 = target: T5, ELF3 (Homo sapiens, UniProt P78545 1-371); settings: protein: recombinant; tags: N-terminal GST; dsDNA, one strand shown
# T5 sequence: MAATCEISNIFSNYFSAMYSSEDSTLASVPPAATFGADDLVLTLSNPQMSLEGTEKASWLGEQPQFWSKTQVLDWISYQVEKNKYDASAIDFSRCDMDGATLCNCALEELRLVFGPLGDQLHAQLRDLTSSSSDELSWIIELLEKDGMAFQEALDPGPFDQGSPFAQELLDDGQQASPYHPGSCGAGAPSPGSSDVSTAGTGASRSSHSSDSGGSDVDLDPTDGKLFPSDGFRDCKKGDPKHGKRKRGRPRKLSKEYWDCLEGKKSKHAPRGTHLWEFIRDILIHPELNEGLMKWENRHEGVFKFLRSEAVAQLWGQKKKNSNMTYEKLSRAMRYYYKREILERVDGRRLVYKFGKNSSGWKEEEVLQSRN
# Method in brief: as §1
# CRX = CRX (Homo sapiens, UniProt O43186 1-299); settings: protein: recombinant; tags: N-terminal GST; dsDNA, one strand shown
# Chain of CRX (O43186 whole entry): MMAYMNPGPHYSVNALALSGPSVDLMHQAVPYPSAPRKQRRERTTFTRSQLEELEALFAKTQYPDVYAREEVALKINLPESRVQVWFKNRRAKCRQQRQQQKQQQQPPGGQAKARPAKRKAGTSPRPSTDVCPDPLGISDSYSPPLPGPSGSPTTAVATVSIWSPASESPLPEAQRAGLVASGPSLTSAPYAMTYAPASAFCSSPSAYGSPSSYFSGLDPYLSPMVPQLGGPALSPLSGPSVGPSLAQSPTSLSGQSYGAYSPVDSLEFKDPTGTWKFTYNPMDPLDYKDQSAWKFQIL
# Method in brief: as §1
# ETV1 = ETV1 (Homo sapiens, UniProt P50549 1-477); settings: protein: recombinant; tags: N-terminal GST; dsDNA, one strand shown
# Chain of ETV1 (P50549 whole entry): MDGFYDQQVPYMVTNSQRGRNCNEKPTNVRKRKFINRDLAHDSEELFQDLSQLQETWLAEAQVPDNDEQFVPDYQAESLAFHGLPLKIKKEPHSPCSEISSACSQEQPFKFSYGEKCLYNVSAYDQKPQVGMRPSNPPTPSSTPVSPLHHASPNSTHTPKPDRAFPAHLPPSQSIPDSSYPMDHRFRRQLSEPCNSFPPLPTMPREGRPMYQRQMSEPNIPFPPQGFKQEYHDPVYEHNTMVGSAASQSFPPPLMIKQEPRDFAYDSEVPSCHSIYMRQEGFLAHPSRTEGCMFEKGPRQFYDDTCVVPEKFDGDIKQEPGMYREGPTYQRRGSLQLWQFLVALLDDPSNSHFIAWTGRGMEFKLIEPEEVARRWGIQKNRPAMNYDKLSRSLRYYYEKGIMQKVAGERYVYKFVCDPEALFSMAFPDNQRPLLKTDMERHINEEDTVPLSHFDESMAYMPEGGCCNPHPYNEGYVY
# Method in brief: as §1
# ERF = target: T6, ERF (Homo sapiens, UniProt P50548 1-548); settings: protein: recombinant; tags: N-terminal GST; dsDNA, one strand shown
# T6 sequence: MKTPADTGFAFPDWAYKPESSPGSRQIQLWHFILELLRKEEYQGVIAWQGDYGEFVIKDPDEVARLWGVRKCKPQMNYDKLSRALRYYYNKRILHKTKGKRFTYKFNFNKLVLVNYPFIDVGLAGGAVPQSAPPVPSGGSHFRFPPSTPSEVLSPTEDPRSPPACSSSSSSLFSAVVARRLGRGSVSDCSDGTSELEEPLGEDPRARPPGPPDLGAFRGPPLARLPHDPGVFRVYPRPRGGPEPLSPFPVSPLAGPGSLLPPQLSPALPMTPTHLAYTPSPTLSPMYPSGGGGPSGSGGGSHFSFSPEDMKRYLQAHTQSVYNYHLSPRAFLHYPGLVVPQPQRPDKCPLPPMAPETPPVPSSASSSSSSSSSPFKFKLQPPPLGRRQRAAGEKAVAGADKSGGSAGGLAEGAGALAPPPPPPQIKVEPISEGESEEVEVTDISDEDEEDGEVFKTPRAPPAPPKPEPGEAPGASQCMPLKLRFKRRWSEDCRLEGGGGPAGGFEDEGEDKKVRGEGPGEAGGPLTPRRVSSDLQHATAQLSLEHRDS
# Method in brief: as §1
# ETV3L = target: T7, ETV3L (Homo sapiens, UniProt Q6ZN32 1-361); settings: protein: recombinant; tags: N-terminal GST; dsDNA, one strand shown
# T7 sequence: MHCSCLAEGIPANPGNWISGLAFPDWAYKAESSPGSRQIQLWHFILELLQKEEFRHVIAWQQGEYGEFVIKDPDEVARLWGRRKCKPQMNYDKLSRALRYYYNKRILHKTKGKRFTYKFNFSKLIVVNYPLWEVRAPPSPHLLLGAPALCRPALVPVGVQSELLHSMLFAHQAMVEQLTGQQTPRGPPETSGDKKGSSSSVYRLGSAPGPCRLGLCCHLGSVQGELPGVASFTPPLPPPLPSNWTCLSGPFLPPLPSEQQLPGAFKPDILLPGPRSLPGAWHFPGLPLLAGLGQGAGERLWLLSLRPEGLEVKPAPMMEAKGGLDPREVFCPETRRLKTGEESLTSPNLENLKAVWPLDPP
# Method in brief: as §1
# ETS2 = target: T8, ETS2 (Homo sapiens, UniProt P15036 1-469); settings: protein: recombinant; tags: N-terminal GST; dsDNA, one strand shown
# T8 sequence: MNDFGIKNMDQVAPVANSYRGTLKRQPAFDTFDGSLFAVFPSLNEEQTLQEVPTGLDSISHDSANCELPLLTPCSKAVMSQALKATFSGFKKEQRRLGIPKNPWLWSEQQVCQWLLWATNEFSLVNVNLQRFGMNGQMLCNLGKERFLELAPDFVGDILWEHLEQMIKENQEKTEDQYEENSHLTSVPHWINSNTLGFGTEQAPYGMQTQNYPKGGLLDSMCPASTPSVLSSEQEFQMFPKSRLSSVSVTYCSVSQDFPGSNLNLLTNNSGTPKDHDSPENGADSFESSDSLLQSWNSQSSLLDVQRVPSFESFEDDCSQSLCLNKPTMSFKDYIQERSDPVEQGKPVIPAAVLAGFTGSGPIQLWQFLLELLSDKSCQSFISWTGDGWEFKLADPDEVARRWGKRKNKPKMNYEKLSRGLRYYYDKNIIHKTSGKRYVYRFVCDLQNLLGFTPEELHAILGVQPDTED
# Method in brief: as §1
# SPDEF = target: T9, SPDEF (Homo sapiens, UniProt O95238 1-335); settings: protein: recombinant; tags: N-terminal GST; dsDNA, one strand shown
# T9 sequence: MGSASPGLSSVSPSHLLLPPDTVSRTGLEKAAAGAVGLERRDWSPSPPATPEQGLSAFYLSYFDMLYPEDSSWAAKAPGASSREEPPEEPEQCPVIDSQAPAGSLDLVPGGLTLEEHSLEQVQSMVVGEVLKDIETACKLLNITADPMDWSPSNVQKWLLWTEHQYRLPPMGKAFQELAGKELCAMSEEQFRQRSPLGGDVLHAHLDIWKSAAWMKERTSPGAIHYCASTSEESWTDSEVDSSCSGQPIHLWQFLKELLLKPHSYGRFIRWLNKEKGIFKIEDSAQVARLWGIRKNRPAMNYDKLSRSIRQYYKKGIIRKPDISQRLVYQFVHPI
# Method in brief: as §1
# ETV7 = target: T10, ETV7 (Homo sapiens, UniProt Q9Y603 1-341); settings: protein: recombinant; tags: N-terminal GST; dsDNA, one strand shown
# T10 sequence: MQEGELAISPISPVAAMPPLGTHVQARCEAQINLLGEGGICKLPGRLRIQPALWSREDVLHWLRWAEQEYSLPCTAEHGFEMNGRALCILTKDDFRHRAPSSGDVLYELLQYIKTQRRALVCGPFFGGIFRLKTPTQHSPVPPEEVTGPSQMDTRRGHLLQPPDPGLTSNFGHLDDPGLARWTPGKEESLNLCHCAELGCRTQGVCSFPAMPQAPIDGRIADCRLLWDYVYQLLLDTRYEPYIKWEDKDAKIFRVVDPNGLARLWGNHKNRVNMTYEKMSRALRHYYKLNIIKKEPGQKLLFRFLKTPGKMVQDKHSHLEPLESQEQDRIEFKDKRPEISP
# Method in brief: as §1
# ELF5 = target: T11, ELF5 (Homo sapiens, UniProt Q9UKW6-2 1-255); settings: protein: recombinant; tags: N-terminal GST; dsDNA, one strand shown
# T11 sequence: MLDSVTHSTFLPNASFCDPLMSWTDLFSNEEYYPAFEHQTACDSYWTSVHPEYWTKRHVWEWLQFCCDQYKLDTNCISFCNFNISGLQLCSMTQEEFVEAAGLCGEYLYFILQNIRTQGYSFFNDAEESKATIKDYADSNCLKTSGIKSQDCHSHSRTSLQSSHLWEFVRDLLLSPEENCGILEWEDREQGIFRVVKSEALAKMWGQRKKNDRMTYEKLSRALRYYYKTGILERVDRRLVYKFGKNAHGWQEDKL
# Method in brief: as §1
# ETV3 = target: T12, ETV3 (Homo sapiens, UniProt P41162-2 1-143); settings: protein: recombinant; tags: N-terminal GST; dsDNA, one strand shown
# T12 sequence: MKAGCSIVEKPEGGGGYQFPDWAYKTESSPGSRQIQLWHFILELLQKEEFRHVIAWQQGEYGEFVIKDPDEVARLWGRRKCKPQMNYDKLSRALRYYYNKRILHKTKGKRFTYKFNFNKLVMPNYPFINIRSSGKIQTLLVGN
# Method in brief: as §1
# ETV6 = ETV6 (Homo sapiens, UniProt P41212 1-452); settings: protein: recombinant; tags: N-terminal GST; dsDNA, one strand shown
# Chain of ETV6 (P41212 whole entry): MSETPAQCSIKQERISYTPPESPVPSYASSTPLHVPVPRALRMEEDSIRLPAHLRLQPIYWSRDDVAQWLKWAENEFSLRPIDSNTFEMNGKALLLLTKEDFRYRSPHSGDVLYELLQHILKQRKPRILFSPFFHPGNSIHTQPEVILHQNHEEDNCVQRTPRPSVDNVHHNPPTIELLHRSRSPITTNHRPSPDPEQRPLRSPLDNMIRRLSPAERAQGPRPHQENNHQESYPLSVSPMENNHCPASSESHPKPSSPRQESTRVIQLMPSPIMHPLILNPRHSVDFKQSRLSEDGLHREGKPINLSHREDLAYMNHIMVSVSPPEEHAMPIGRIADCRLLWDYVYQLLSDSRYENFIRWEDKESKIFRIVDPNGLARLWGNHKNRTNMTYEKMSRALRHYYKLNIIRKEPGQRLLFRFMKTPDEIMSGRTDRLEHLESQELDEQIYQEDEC
# Method in brief: as §1
sequence,measurement,setting,value
AACAAT,binding signal,FEV,"1.29 fold enrichment (6-mer frequency, TF over GST control)"
same,binding signal,ETV5,"1.29 fold enrichment (6-mer frequency, TF over GST control)"
same,binding signal,HSF1,"1.48 fold enrichment (6-mer frequency, TF over GST control)"
same,binding signal,SPIC,"1.26 fold enrichment (6-mer frequency, TF over GST control)"
same,binding signal,ELF4,"1.32 fold enrichment (6-mer frequency, TF over GST control)"
same,binding signal,ELK4,"1.27 fold enrichment (6-mer frequency, TF over GST control)"
same,binding signal,ETV2,"1.31 fold enrichment (6-mer frequency, TF over GST control)"
same,binding signal,ELF3,"1.56 fold enrichment (6-mer frequency, TF over GST control)"
same,binding signal,CRX,"1.24 fold enrichment (6-mer frequency, TF over GST control)"
same,binding signal,ETV1,"1.36 fold enrichment (6-mer frequency, TF over GST control)"
same,binding signal,ERF,"1.31 fold enrichment (6-mer frequency, TF over GST control)"
same,binding signal,ETV3L,"1.26 fold enrichment (6-mer frequency, TF over GST control)"
same,binding signal,ETS2,"1.27 fold enrichment (6-mer frequency, TF over GST control)"
same,binding signal,SPDEF,"1.2 fold enrichment (6-mer frequency, TF over GST control)"
same,binding signal,ETV7,"1.24 fold enrichment (6-mer frequency, TF over GST control)"
same,binding signal,ELF5,"1.36 fold enrichment (6-mer frequency, TF over GST control)"
same,binding signal,ETV3,"1.32 fold enrichment (6-mer frequency, TF over GST control)"
same,binding signal,ETV6,"1.31 fold enrichment (6-mer frequency, TF over GST control)"

# Source: paper PMC7862700, “An all-to-all approach to the identification of sequence-specific readers for epigenetic DNA modifications on cytosine”
